High-throughput results (PubChem)
ADAM10 inh – ADAM10 inhibition, QFRET primary screen; recombinant ADAM10, EDANS/DABCYL FRET peptide cleavage, 3 h; hit rate 0.62% among 370,000; O14672; inhibition, % at 7 µM;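 active means inhibition above a per-campaign cutoff equal to the mean of compounds falling between control-based bounds plus 3 SD, cut at about 20% in these data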;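 further: 0% = DMSO wells while the 100% control is not disclosed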
PLCg1 inh – inhibitors of human phospholipase C gamma1; hit rate 0.84% among 370,000; inhibition, % at 12.2 µM; purified PLC-gamma1, fluorogenic substrate, fluorescence; AID 720700; in the data active means inhibition above about 9.5%
KLK7 zymogen act – activators of human kallikrein-7 zymogen | P49862 | purified proKLK7, EDANS-DABCYL substrate fluorescence; 100% is mature enzyme control, 0% vehicle | hit rate 0.9% among 370,000 | activation, % at 7 µM;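 active means activation above the mean of all tested compounds plus 3 SD, computed per campaign excluding outliers beyond control limits, cut at about 13% in these data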
Target sequence (P49862 whole entry, looked up): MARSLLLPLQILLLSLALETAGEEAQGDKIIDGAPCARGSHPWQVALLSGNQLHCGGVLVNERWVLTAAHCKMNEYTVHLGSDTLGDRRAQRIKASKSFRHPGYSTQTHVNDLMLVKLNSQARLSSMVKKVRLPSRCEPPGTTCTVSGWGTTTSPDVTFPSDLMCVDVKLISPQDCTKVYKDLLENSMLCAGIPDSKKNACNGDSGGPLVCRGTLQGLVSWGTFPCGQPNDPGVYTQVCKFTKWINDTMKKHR
PLC-beta3 inh – PLC-beta3 (human) inhibition, primary screen. Q01970. Purified PLC-beta3, fluorogenic substrate, fluorescence. hit rate 0.18% among 370,000. AID 720704. inhibition, % at 12.2 µM; in the data active means inhibition above about 11%;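 further: 0% = median of compound wells on plate and 100% = full blocker control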
HGIII-sPLA2 inh – Inhibits HGIII-sPLA2 liposome hydrolysis, primary screen; Q9NZ20; QFRET BODIPY PC-A2 liposome hydrolysis, fluorescence; inhibition, % at 12.2 µM; hit rate 0.56% among 370,000; AID 743126;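 active means inhibition above mean plus 3 SD of compounds lying within the high and low control bounds, cut at about 19% in these data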;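 further: 0% = median of test compound wells and 100% = no enzyme DMSO wells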
ADAM17 inh – ADAM17 inhibition, QFRET primary screen; P78536; recombinant ADAM17, EDANS/DABCYL FRET peptide cleavage; inhibition, % at 6.95 µM; hit rate 0.83% among 370,000;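 active means inhibition above the mean of compounds lying between control limits plus 3 SD, set per campaign, cut at about 8.5% in these data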;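 further: 0% = DMSO-only wells as the low control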
ADAM10 confirm – confirmation of inhibitors of human ADAM10 | hit rate 1% among 2,100 | inhibition, % at 6.95 µM | AID 743208 | shares compounds with ADAM10 inh | ADAM10 QFRET peptide cleavage, EDANS fluorescence;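 active means inhibition above about 20% chosen separately for each screening run, limit read from the data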;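 further: 0% = DMSO wells and 100% = marimastat wells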
ADAM17 ctr – ADAM17 inhibition, counter-screen for ADAM10 exosite hits; shares compounds with ADAM10 inh; ADAM17 QFRET peptide cleavage, EDANS fluorescence; inhibition, % at 6.95 µM; hit rate 0.5% among 2,100; AID 743214;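 active means mean triplicate inhibition above the solvent-only control wells' mean plus 3 SD, cut at about 12% in these data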;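 further: 0% = DMSO wells and 100% = marimastat wells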
ADAM10 ctr – inhibits human ADAM10 in ADAM17 exosite counter-screen; shares compounds with ADAM17 inh; recombinant ADAM10, EDANS/DABCYL FRET peptide cleavage, 3 h; inhibition, % at 6.95 µM; hit rate 47% among 2,900; AID 743256;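 active means mean inhibition over the triplicate runs exceeds the activity threshold set in the earlier primary screen, cut at about 20% in these data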;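 further: 0% = DMSO wells and 100% = marimastat wells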
ADAM17 confirm – confirmation of inhibitors of human ADAM17; shares compounds with ADAM17 inh; recombinant ADAM17, EDANS/DABCYL QFRET peptide cleavage; inhibition, % at 6.95 µM; hit rate 65% among 2,900; AID 743257;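 active means mean inhibition across replicates above the hit cutoff set in the primary screen, cut at about 8.5% in these data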;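 further: 0% = DMSO wells and 100% = marimastat wells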
Numbers without * were called inactive. Compounds with a hit are over-represented: about 3.4% of the library has one in this group of screens.

For COC(=O)C1=C(c2ccc(-c3ccccc3)c(F)c2)C[C@@H]2CC[C@H]1N2C(=O)NCCOc1ccc(OC)cc1 the results were ADAM10 inh 40*, PLCg1 inh 9, KLK7 zymogen act 1, PLC-beta3 inh 2, HGIII-sPLA2 inh -21, ADAM17 inh 22*, ADAM10 confirm 5, ADAM17 ctr 2, ADAM10 ctr 21* and ADAM17 confirm 12*.
COC(=O)C1=C(c2ccc(F)cc2OCc2ccccc2)C[C@@H]2CC[C@H]1N2C(=O)NCCc1ccc(F)cc1 was read as ADAM10 inh 27*, PLCg1 inh 3, KLK7 zymogen act 1, PLC-beta3 inh 9, HGIII-sPLA2 inh -13, ADAM17 inh 11*, ADAM10 confirm 9, ADAM17 ctr 2, ADAM10 ctr 29* and ADAM17 confirm 13*.
COC(=O)C(O)(c1ccc(NC(=S)NC(=O)c2ccc(Cl)cc2Cl)c(C)c1)C(F)(F)F (configuration not stated) was read as ADAM10 inh 23*, PLCg1 inh 6, KLK7 zymogen act 0, PLC-beta3 inh -2, HGIII-sPLA2 inh -8, ADAM17 inh 11*, ADAM10 confirm 8, ADAM17 ctr 2, ADAM10 ctr 35* and ADAM17 confirm 18*.
C[n+]1c(-c2ccccc2)sc2ccccc21 was read as ADAM10 inh 8, PLCg1 inh 1, KLK7 zymogen act 0, PLC-beta3 inh -3, HGIII-sPLA2 inh -9 and ADAM17 inh -2.
Screening COC(=O)C1=C(c2ccc(F)cc2OCc2ccccc2)C[C@@H]2CC[C@H]1N2C(=O)N1CCCC1 returned ADAM10 inh 1, PLCg1 inh -2, KLK7 zymogen act 0, PLC-beta3 inh 1, HGIII-sPLA2 inh -3 and ADAM17 inh 1.
`COC(=O)C1=C(c2cccc(OCc3ccccc3)c2)C[C@@H]2CC[C@H]1N2C(=O)NCCOc1ccc(OC)cc1` gave ADAM10 inh 26*, PLCg1 inh 9, KLK7 zymogen act 1, PLC-beta3 inh 10, HGIII-sPLA2 inh -14, ADAM17 inh 10*, ADAM10 confirm 6, ADAM17 ctr 2, ADAM10 ctr 19 and ADAM17 confirm 14*.
COc1ccc(-n2nnnc2C(c2ccccc2)N2CCC3(CC2)C(=O)NCN3c2ccccc2)cc1 (configuration not stated) was read as ADAM10 inh 4, PLCg1 inh 0, KLK7 zymogen act 0, PLC-beta3 inh 2, HGIII-sPLA2 inh -10 and ADAM17 inh 5.
For CCOC(=O)C(O)(c1ccc(N(CC)S(=O)(=O)c2ccccc2)cc1)C(F)(F)F (configuration not stated) the results were ADAM10 inh 27*, PLCg1 inh 7, KLK7 zymogen act 1, PLC-beta3 inh 6, HGIII-sPLA2 inh -23, ADAM17 inh 14*, ADAM10 confirm 0, ADAM17 ctr 0, ADAM10 ctr 12 and ADAM17 confirm 5.
For CN(N)N=Nc1nc2c([nH]1)c(=O)n(C)c(=O)n2C the results were ADAM10 inh -28, PLCg1 inh -6, KLK7 zymogen act 0, PLC-beta3 inh -10, HGIII-sPLA2 inh -2 and ADAM17 inh -10.
For Cc1cc(N=Nc2ccccc2C)ccc1N the results were ADAM10 inh 23*, PLCg1 inh 9.6*, KLK7 zymogen act -1, PLC-beta3 inh 1, HGIII-sPLA2 inh 11, ADAM17 inh 6, ADAM10 confirm 2 and ADAM17 ctr 0.
For COC(=O)C1=C(c2ccc(F)cc2OCc2ccccc2)C[C@@H]2CC[C@H]1N2C(=O)NCc1cccc(C(F)(F)F)c1 the results were ADAM10 inh 24*, PLCg1 inh 0, KLK7 zymogen act -1, PLC-beta3 inh 5, HGIII-sPLA2 inh -3, ADAM17 inh 16*, ADAM10 confirm 7, ADAM17 ctr 2, ADAM10 ctr 19 and ADAM17 confirm 13*.
O=C(CNC(=O)OCc1ccccc1)NCC(=O)Nc1ccc(Br)cc1C(=O)c1ccccc1 was read as ADAM10 inh -9, PLCg1 inh 2, KLK7 zymogen act 0, PLC-beta3 inh -2, HGIII-sPLA2 inh 13 and ADAM17 inh -3.
`COC(=O)C1=C(c2ccc(F)cc2OCc2ccccc2)C[C@@H]2CC[C@H]1N2C(=O)NCc1ccc(N(C)C)cc1` gave ADAM10 inh 20*, PLCg1 inh 5, KLK7 zymogen act 1, PLC-beta3 inh 2, HGIII-sPLA2 inh 6, ADAM17 inh 9.7*, ADAM10 confirm 7, ADAM17 ctr 3, ADAM10 ctr 14 and ADAM17 confirm 7.
Screening OC(CC#CCN1CCCCCC1)(c1ccccc1)C1CCCC1 (configuration not stated) returned ADAM10 inh 3, PLCg1 inh 1, KLK7 zymogen act 0, PLC-beta3 inh -3, HGIII-sPLA2 inh -10 and ADAM17 inh -1.
Screening Cn1c(O)c(/C=C2\C=Nc3ccccc32)c(=O)n(C)c1=O returned ADAM10 inh 1, PLCg1 inh -2, KLK7 zymogen act 0, PLC-beta3 inh -2, HGIII-sPLA2 inh 1 and ADAM17 inh -3.
